Data published in PubChem BioAssay AID602229 (The Scripps Research Institute Molecular Screening Center, 2012).
About 1,300 (0.36%) of roughly 360,000 compounds were called active. This excerpt belongs to a sample that is enriched for actives. Values without a mark were called inactive.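 The calls were made as follows: active = inhibition above the mean of all tested compounds plus 3 SD (cut at about 70% in these data); inactive = the rest.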

Biological target: Photoreceptor-specific nuclear receptor (Homo sapiens) (UniProt Q9Y5X4)
Assay: NCOR release from NR2E3 in cells – cell-based, luminescence, CHO-S, Gal4-NCOR/VP16-NR2E3, primary screen (AID 602229);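 also: 0% = DMSO with NR2E3 transfected cells and 100% = cells lacking NR2E3 construct; higher means lower luciferase signal from less NR2E3 corepressor binding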
Settings: CHO-S Gal4-NCOR/VP16-NR2E3 two-hybrid, luciferase; at 3.98 µM; active compounds read high

Sequence of Photoreceptor-specific nuclear receptor (Homo sapiens) (Q9Y5X4 whole entry, looked up, the tested form may be a part): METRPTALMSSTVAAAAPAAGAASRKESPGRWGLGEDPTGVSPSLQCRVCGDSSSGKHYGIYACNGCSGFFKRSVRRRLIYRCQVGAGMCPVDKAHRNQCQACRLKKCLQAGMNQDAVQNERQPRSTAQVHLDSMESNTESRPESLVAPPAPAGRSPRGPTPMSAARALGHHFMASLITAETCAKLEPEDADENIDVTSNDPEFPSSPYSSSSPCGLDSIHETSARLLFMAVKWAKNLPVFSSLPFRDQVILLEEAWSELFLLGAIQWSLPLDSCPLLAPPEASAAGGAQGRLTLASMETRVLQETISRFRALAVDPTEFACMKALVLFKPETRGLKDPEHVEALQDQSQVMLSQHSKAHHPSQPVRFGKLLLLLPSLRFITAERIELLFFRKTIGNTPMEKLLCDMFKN

Compound | inhibition
CCC(C)(O)C(=O)OC1C(=O)OC2CC3C(C)=CC(=O)C(O)C3(C)C3C4(O)OCC23C1C(C)C4O (stereo not given) | 99% (active)
CCCCCCCCCCCCn1ccc(=N)cc1 | 94% (active)
COc1cccc(-c2nc3ccc(N4CCN(C)CC4)cc3[nH]2)c1 | -20.1%
Cn1c(O)c(C(=Nc2ccc(F)cc2)c2ccccc2)c(=O)n(C)c1=O | -24.4%
CNC(=O)N(C)c1nnc(C(C)(C)C)s1 | -10.2%
CC(C)CN1Cc2cc(N3CCCCC3)ccc2-n2nncc2C1 | 3.03%
Cc1nn(-c2ccccc2)c(C)c1NC(=O)COC(=O)Cc1ccccc1 | 8.66%
CCC(=O)OC(Cc1ccccc1)(c1ccccc1)C(C)CN(C)C (stereo not given) | -18.8%
CC(=NCC1CCCO1)c1c(O)n(-c2ccccc2)c(=O)[nH]c1=O (stereo not given) | 0.24%
COC(=O)N(c1ccc(OC)cc1)P1(=S)OCCC(C)O1 (stereo not given) | -15.4%
Nc1ccc(Cc2ccc(N)c(Cl)c2)cc1Cl | -10.5%
CN(C)P(=S)(Nc1ccccc1)C(Cl)(Cl)Cl (stereo not given) | 5.18%
COC(=O)C1=C(c2ccc(F)cc2OCc2ccccc2)C[C@@H]2CC[C@H]1N2C(=O)NCc1ccc(C(C)(C)C)cc1 | 8.82%
CC(=O)OC1C2(CC3N4C(=O)C5(CO)SSC4(CC31O)C(=O)N5C)OC(C)C(C)(C)C2=O (stereo not given) | 99.4% (active)
COc1ccc(Br)cc1CNCCc1cccc(Cl)c1 | 24.3%
